Compounds with a hit are over-represented: about 3.3% of the library has one in this group of screens.
MazEF act = activators of E. coli MazEF toxin-antitoxin RNase. 0.32% of 350,000 active. P0AE70. FAM/BHQ RNA-DNA oligo cleavage fluorescence, 5 h. activation, % at 20 µM; in the data active = activation above about 50%
Target sequence (P0AE70 whole entry, looked up): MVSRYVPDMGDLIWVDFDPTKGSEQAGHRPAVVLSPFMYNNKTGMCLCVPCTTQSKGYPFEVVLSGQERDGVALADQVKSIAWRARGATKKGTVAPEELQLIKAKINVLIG
BoNT-A LC inh2 = inhibitors of Botulinum neurotoxin A light chain protease; multiplex microsphere protease substrate cleavage, flow cytometry; inhibition, % at 10 µM; 0.17% of 360,000 active; AID 588499; also: plate controls were buffer without enzyme for full effect and enzyme alone for no effect
BoNT-F LC inh = blocks Botulinum neurotoxin F light chain protease. 0.22% of 360,000 active. inhibition, % at 10 µM. Multiplex microsphere protease cleavage assay, flow cytometry; in the data active = inhibition above about 35%, passing the limit was not always enough; inconclusive = no clear call, values can overlap the other calls; also: plate controls were buffer without enzyme for full effect and enzyme alone for no effect
Bead autofluor = flagged as autofluorescent in microsphere protease counterscreen; AID 624483; 3.1% of 360,000 active; compound autofluorescence counterscreen, microsphere flow cytometry; stronger effect = higher value; fluorescence intensity (test concentration not listed); in the data active = fluorescence intensity above about 16000; inconclusive = no clear call, values can overlap the other calls
Anthrax LF inh2 = anthrax lethal factor protease inhibition; P15917; multiplex microsphere protease cleavage assay, LF; inhibition, % at 10 µM; 0.12% of 360,000 active; AID 588501; also: plate controls were buffer without enzyme for full effect and enzyme alone for no effect
PriA SSB inh = inhibitors of Klebsiella pneumoniae PriA binding to SSB C-terminal tail; AlphaScreen SSBct-PriA binding, biotinylated peptide; inhibition, % at 33 µM; 0.6% of 430,000 active; AID 1272365; in the data active = inhibition mostly above about 37%, no sharp cut-off; inactive = mostly below about 20%;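 also: plate controls were negative control peptide for no effect and reference peptide for full effect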
The depositor's hits bear a star; ? = inconclusive; . = not tested or not shown; + = active, no number; ! = a repeat was not active. Rule as the data show it, unless noted: active = inhibition above about 30%; inconclusive = no clear call, values can overlap the other calls; inactive = below that.

SMILES	MazEF act	BoNT-A LC inh2	BoNT-F LC inh	Bead autofluor	Anthrax LF inh2	PriA SSB inh
COc1ccc(-c2cn3c(C)c(C(=O)N(Cc4ccccc4)c4ccccc4)sc3n2)cc1	.	.	.	.	.	12.0
O=C(c1cccs1)N1CC(C(=O)N(Cc2ccccc2)c2ccccc2)C1	.	.	.	.	.	0.0
COC(=O)Cc1ccc(NC(=O)c2ccc(C)c(C)c2)cc1	1.4	-2.5	-0.5	24555*	-0.9	-16.7
COc1ccc(-c2cc(C(=O)N3CCCc4ccccc43)no2)cc1	-7.2	?	1.5	22780*	-1.1	-8.5
O=C(Nc1nc2ccc(F)cc2s1)C1CCCN1S(=O)(=O)c1cccs1 (configuration not stated)	.	.	.	.	.	-3.0
Cc1cccc(NS(=O)(=O)c2ccc3oc(-c4nc(-c5ccc6c(c5)OCO6)no4)c(C)c3c2)c1	.	.	.	.	.	-11.0
CCc1ccc(NC(=O)N(C2CCCCC2)C(C)c2cccnc2)cc1 (configuration not stated)	4.9	-1.8	-1.9	20168*	-0.3	-0.9
COc1ccc(NC(=O)CSc2nnc(Cc3cccs3)n2-c2ccc(C)cc2)cc1	0.6	?	0.8	23035*	-1.4	10.4
C=CCN1C(=O)/C(=C/c2ccc(Br)s2)C(=O)NC1=S	72.1*	.	.	.	.	-19.1
CN1C(=O)CC(N2CCN(c3ccc(Cl)c(Cl)c3)CC2)C1=O (configuration not stated)	4.2	-0.1	2.1	16251*	-0.5	-0.9
Cc1ccc2nc(C3CN(C(=O)C4(c5cccs5)CCCC4)C3)[nH]c2c1	.	.	.	.	.	-4.0
O=C(Nc1nc(-c2ccccn2)cs1)C1CCN(S(=O)(=O)c2ccc(Cl)cc2)CC1	.	.	.	.	.	-2.0
Cc1ccc(S(=O)(=O)CCC(=O)Nc2sc3c(c2-c2nc4ccccc4s2)CCCC3)cc1	.	.	.	.	.	6.0
CCOC(=O)c1c2c3c(cccc3n(C)c1=O)C(=O)c1ccccc1-2	21.3	26.2	40.3*	2922	-8.9	19.4
O=S(=O)(Cc1ccccc1)N1CCCC(c2nc(-c3ccc(F)cc3)no2)C1 (configuration not stated)	-11.4	1.2	3.3	21682*	-3.5	-20.8
Cc1ccc(-c2cn(S(=O)(=O)c3ccc(C)cc3)nc2N)cc1	3.6	-2.2	-4.7	24762*	-0.1	-1.9
CCOC(=O)Cc1[nH]nc2c1C(c1cc(OC)ccc1OC)C(C#N)=C(N)O2 (configuration not stated)	5.2	-3.8	-5.1	21991*	0.4	-16.4
O=S(=O)(c1ccccc1Cl)N1CCc2oncc2C1	.	.	.	.	.	-19.0
O=C(Nc1ccccc1Cl)Nc1c[nH]c2ccccc12	.	.	.	.	.	16.0
COc1cc2cc(C(c3nnnn3C3CCCC3)N(C)C3CCCCC3)c(=O)[nH]c2cc1OC (configuration not stated)	1.4	-1.6	-1.3	21407*	0.4	3.6
CCc1ccccc1NC(=O)c1cccc(N2C(=O)C3C4CCC(C4)C3C2=O)c1 (configuration not stated)	4.2	?	-1.6	23495*	-4.0	-13.8
C=CCN(c1ccccc1)S(=O)(=O)c1cccc(C(=O)Nc2ccncc2)c1	4.7	-1.3	-7.7	5860	-3.4	2.9
Cc1nc(Nc2ccc(NC(=O)Nc3ccc(C)c(F)c3)cc2)cc(OC(C)C)n1	.	.	.	.	.	22.0
CC(C)(C)S(=O)(=O)[C@H]1CCN(C(=O)C(c2ccccc2)c2ccccc2)C1	.	.	.	.	.	-20.0
Nc1c(S(=O)(=O)c2cccs2)c2nc3ccccc3nc2n1Cc1ccccc1	7.0	1.7	-2.4	16336*	3.0	1.5
SMILES	MazEF act	BoNT-A LC inh2	BoNT-F LC inh	Bead autofluor	Anthrax LF inh2	PriA SSB inh
CCc1nc(C)cc(N)c1OCc1ccccc1	8.0	-2.4	0.8	17332*	-1.1	-6.6
Cc1nnc(NC(=O)c2ccc3c(c2)C(=O)N(CCC(C)C)C3=O)s1	3.2	-1.4	-0.7	20485*	-0.2	-14.8
CC(C)CNC(=S)NNC(=O)c1ccc(OC(F)F)cc1	-5.1	0.1	-0.5	23366*	-0.5	0.3
COc1ccc(NC(=O)C(=O)NCCN2CCN(c3ccccc3F)CC2)cc1	.	.	.	.	.	6.0
O=C(Nc1ccn(Cc2c(F)c(F)c(F)c(F)c2F)n1)c1cccc(Cn2cc([N+](=O)[O-])cn2)c1	9.4	0.3	-8.2	7985	-4.8	-6.2
CCS(=O)(=O)N1CCc2nc(-c3ccccc3)sc2C1	13.9	-5.4	-5.4	4135	-1.4	91.0*
O=C(CCc1nc(-c2ccccc2)no1)NCCc1ccccc1	-5.4	3.1	1.5	22301*	-10.0	-30.8
CCc1[nH]nc(S(=O)(=O)N2CCN(Cc3ccc4c(c3)OCO4)CC2)c1C(=O)OC	.	.	.	.	.	-3.0
Cc1cc(Cl)cc2sc(NC(=O)c3cccc(F)c3)nc12	.	.	.	.	.	-5.0
Cc1cc(NS(=O)(=O)c2ccc(NC(=O)CCN3C(=O)c4ccccc4C3=O)cc2)nc(C)n1	.	.	.	.	.	-13.0
O=C(COc1ccc(Cl)cc1Cl)NCCn1ccn2nccc12	.	.	.	.	.	-4.0
Cc1ccccc1-c1ccc(C(=O)NCc2ccccc2)o1	-2.2	-0.4	1.6	3818	-11.6	7.4
CON=Cc1ccc(Sc2ccccc2N)c([N+](=O)[O-])c1	.	.	.	.	.	52.1*
O=C(NC[C@@](O)(c1cccs1)C1CC1)C1c2ccccc2Oc2ccccc21	.	.	.	.	.	-13.0
COc1cccc(CN(C)C(=O)c2cccc(S(=O)(=O)NCc3ccccc3)c2)c1OC	6.0	-3.0	-11.1	?	-2.7	-4.7
O=c1[nH]c(C2CCCN(S(=O)(=O)c3cccc(F)c3)C2)nc2c1nnn2Cc1ccccc1 (configuration not stated)	2.2	-3.2	-5.0	6725	0.7	3.0
COc1ccccc1CCNC(=O)Cn1nc(-c2ccco2)ccc1=O	.	.	.	.	.	7.0
Cc1nc2ccc(NC(=O)c3ccc(S(=O)(=O)N(C)C)cc3)cc2c(=O)n1-c1ccc(F)cc1	.	.	.	.	.	-2.0
COc1ccc(N2C(=O)C3C4C=CC(C4)C3C2=O)c([N+](=O)[O-])c1 (configuration not stated)	5.8	0.2	1.1	3455	-1.0	-8.0
COc1cccc(C(=O)N2CCN(S(C)(=O)=O)CC2)c1	3.5	-0.6	-0.1	23027*	-4.9	-0.3
CCOc1ccc(CNC(=O)CCn2c(=O)oc3ccccc32)cc1	0.4	0.6	-2.4	16172*	-5.0	-11.3
Cc1sc(NC(=O)CSc2ncn(-c3ccccc3)n2)nc1-c1ccccc1	1.9	0.6	-0.3	16319*	-1.3	-8.8
O=C(NN=Cc1ccc(-c2ccc([N+](=O)[O-])cc2)o1)c1ccc2c(c1)OCO2	.	.	.	.	.	-6.2
COc1cnc(-c2ccccn2)nc1N(C)C	10.8	-2.1	-2.7	5042	-3.0	98.4*
CCOC(=O)c1c(C)nc(C)c(C(=O)OCC)c1-c1ccccc1	-7.5	0.9	3.6	9531	0.2	3.3
SMILES	MazEF act	BoNT-A LC inh2	BoNT-F LC inh	Bead autofluor	Anthrax LF inh2	PriA SSB inh
COc1ccc(NC(=O)c2c(C(F)(F)F)nn(C)c2SCc2ccccc2Cl)cc1	4.6	1.5	-0.8	19414*	1.3	-21.6
COc1ccc2nc3ccccc3nc2c1NC(=O)c1ccc(Cl)cc1Cl	+	-3.8	-4.7	5745	-4.1	3.0
COc1ccc(OC)c(NC(=O)Cc2coc3cc(C)cc(C)c23)c1	0.7	?	-0.6	22476*	-4.0	-6.8
CN(C)CCN(C(=O)c1cccc(Cl)c1)c1nc2cc3c(cc2s1)OCCO3	.	.	.	.	.	-4.0
c1ccc(-c2nc(NCc3ccco3)c3oc4ccccc4c3n2)cc1	-6.5	?	2.3	22249*	-4.3	-12.5
N=C1SCCN1CC(=O)O	.	.	.	.	.	0.0
COc1ccc(C2C(C#N)C(=N)SC3C(=O)N(c4ccc(C)cc4)C(=O)C32)cc1 (configuration not stated)	.	.	.	.	.	-13.0
COc1ccc(Nc2cccc3ccccc23)cc1	19.5	-0.7	-30.0	3462	-10.9	49.7*
Cn1c(=O)oc2cc(S(=O)(=O)Nc3cccc(C(=O)O)c3)ccc21	-5.1	-0.3	-3.9	19703*	-5.2	-10.7
Cc1[nH]c2ccccc2c1C(c1ccccn1)N1CCN(c2ccccn2)CC1 (configuration not stated)	.	.	.	.	.	7.0
CC(C)N(Cc1ccccc1)C(=O)c1cnc2n(c1=O)CCS2	4.6	1.2	2.1	6320	-4.8	-8.1
CCCN(CCC)CCNS(=O)(=O)c1ccc2c(c1)oc(=O)n2C	0.4	?	-1.0	22046*	-1.6	-2.8

Screening results as filed in PubChem BioAssay.
